# Laboratory results taken from publication PMC4336329 (PLoS ONE, 2015).
# Screen size: about 310,000 compounds; about 14,000 (4.5%) showed an effect of 50% or more. Effects have a minus sign here. The list comes from a sample in which strong results are over-represented; it also holds similar structures and randomly drawn compounds.
# Molecular target: human ether-à-go-go-related gene (hERG) potassium channel (human, UniProt Q12809)
# Assay: primary screen, population patch clamp on CHO cells stably expressing hERG; higher = less effect of the substance
# 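Also: peak tail current of the secondary pulse compared with the same well before compound.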
# human ether-à-go-go-related gene (hERG) potassium channel, sequence (Q12809 whole entry, looked up): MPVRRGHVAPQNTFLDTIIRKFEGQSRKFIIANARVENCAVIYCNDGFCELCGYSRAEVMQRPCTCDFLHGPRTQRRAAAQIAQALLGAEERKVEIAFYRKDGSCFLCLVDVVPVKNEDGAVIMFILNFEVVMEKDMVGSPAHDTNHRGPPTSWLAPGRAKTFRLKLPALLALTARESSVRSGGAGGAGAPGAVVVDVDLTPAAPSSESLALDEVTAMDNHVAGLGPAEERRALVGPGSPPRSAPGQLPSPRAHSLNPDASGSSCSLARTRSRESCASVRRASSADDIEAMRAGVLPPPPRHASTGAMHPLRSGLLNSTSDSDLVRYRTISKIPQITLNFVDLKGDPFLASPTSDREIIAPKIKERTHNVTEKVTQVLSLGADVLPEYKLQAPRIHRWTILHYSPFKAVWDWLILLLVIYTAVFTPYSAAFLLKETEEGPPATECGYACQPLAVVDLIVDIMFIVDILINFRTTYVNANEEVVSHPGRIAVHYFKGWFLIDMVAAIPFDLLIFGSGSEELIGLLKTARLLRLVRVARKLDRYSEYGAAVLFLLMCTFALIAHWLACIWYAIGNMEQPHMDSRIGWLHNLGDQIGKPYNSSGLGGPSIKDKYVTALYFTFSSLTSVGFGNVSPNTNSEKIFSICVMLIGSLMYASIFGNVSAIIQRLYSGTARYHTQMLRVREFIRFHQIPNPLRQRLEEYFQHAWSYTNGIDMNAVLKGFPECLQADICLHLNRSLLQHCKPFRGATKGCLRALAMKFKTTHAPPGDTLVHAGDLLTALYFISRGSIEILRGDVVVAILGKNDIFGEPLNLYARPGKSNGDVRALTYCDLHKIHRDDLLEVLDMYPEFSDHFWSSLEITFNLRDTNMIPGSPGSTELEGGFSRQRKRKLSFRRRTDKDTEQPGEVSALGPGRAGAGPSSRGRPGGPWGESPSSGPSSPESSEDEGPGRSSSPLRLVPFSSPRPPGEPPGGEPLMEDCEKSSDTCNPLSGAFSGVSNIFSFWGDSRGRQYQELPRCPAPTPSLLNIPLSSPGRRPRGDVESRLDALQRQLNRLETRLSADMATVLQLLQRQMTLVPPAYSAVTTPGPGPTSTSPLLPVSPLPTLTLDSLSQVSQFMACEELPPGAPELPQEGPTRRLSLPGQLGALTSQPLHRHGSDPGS
row,Structure (SMILES),"hERG current change (%, negative = inhibition) at 10uM"
1,Cc1ccc(OCCCCNC(C)c2ccccc2)c(C)c1 (stereo not shown),2.1%
2,Cl.O=C(c1ccco1)N1CCN(C(c2ccccc2Cl)c2nnnn2Cc2ccco2)CC1 (stereo not shown),-65.1%
3,Cn1c2c(c(=O)n(C)c1=O)C(c1ccc(Br)cc1)Nc1ccccc1O2 (stereo not shown),-19.4%
4,O=C(C1CCN(c2ccc(N3CCOCC3)nn2)CC1)N1CCN(c2ccc(F)cc2)CC1,-47.4%
5,CCN(CC)CCN(Cc1cc2cccc(C)c2[nH]c1=O)C(=S)Nc1ccccc1,-66.2%
6,Cc1ccsc1/C=N/NC(=O)CN1CCN(Cc2ccccc2)CC1,-8.1%
7,CNC(=O)c1c(N)sc2c1CCCCC2,-3.16%
8,CN1CCN(c2ccc(S(=O)(=O)N3CCCCC3)cc2NC(=O)CSCc2ccccc2)CC1,-20.5%
9,CCOC(=O)Cc1nn(C(C)C)c(=O)c2ccccc12,26.6%
10,CC(C)CN(C(=O)c1cccc(S(=O)(=O)N2CCCCC2)c1)C1CCS(=O)(=O)C1 (stereo not shown),0.956%
11,CCCNc1nc2c(c(=O)[nH]c(=O)n2C)n1CCc1ccccc1,4.04%
12,COc1ccc(CC(=O)Nc2ccc(-c3noc(COc4ccccc4C)n3)cc2)cc1,2.1%
13,COc1ccc(NC(=O)N2c3ccc(OC)cc3C(C)=CC2(C)C)cc1,20.1%
14,O=C(Nc1ccccc1)N(Cc1cccnc1)Cc1ccco1,-32.9%
15,Cc1nc2scc(C)n2c(=O)c1S(=O)(=O)N1CCN(c2ccccc2)CC1,-26.3%
16,O=C(CSc1ncccn1)Nc1ccc(S(=O)(=O)N2CCCCC2)cc1,-12.9%
17,CC(C)(O)C#Cc1ccc(CN2CCC(n3nccc3NC(=O)C3CC3)CC2)cc1,-19%
18,CCCn1c(SCN2C(=O)c3ccccc3C2=O)nc2cc(Cl)ccc2c1=O,16.5%
19,O=C(CC1C(=O)NCCN1Cc1ccc(Cl)c(F)c1)NCC1CCOCC1 (stereo not shown),9.07%
20,Clc1ccc(/C=N/N2CCN(Cc3ccccc3Cl)CC2)cc1,14.9%
21,CCCN1CCN(C2CCCCC2NS(=O)(=O)c2ccc(Cl)cc2)CC1 (stereo not shown),-63.4%
22,O=C(NCC(=O)N1CCN(Cc2ccccc2)CC1)c1ccc(Cl)cc1,-27.9%
23,CCCc1[nH]n(-c2ccc([N+](=O)[O-])cc2)c(=O)c1C=NCCc1ccc(OC)c(OC)c1,-19.4%

row,Structure (SMILES),"hERG current change (%, negative = inhibition) at 10uM"
1,CN(C)S(=O)(=O)Nc1cc(Cl)cc(Cl)c1,-0.782%
2,CC(C)(C)NCC(O)CON=C1c2ccccc2-c2ccccc21 (stereo not shown),-28.5%
3,CCOC(=O)c1c(Nc2ccccc2N)cc(C)nc1C,-13.9%
4,CCn1c(CNc2ccc(F)cc2)nnc1SCC(=O)Nc1ccccc1OC,-30.2%
5,N#CC1(c2ccccc2)CCC(NCCc2ccccc2)CC1.O=C(O)C(=O)O (stereo not shown),-69.5%
6,Cc1cccc(N2CCN(C(=O)CCN3C(=O)C4C5C=CC(C5)C4C3=O)CC2C)c1 (stereo not shown),-18.2%
7,O=C(Nc1ccc(Cl)cc1)N1CCN(c2ncccn2)CC1,-13.2%
8,CCC(NC(=O)c1ccc([N+](=O)[O-])cc1[N+](=O)[O-])c1ccccc1 (stereo not shown),-56%
9,O=C(NCCc1c[nH]c2ccccc12)/C(=C\c1cccnc1)NC(=O)c1ccco1,-65.1%
10,COCCNC(=O)CCC1CCN(Cc2cccc(Oc3ccccc3)c2)CC1,-55.3%
11,CC(Oc1ccccc1)C(=O)NC1CCN(Cc2ccccc2)CC1 (stereo not shown),-26.8%
12,N=c1c(C(=O)NCc2ccco2)cc2c(=O)n3ccccc3nc2n1CC1CCCO1 (stereo not shown),-76%
13,Cc1cccc(N2CCN(C(=O)CCCSc3nc4ccccc4[nH]3)CC2)c1C,-17.4%
14,COc1ccc(C(=O)N2CCC(C(=O)Nc3ccccc3OC)CC2)cc1,-34.6%
15,Cc1ccc2c(c1)C1CN(C)CCC1N2S(=O)(=O)c1ccc(Oc2ccc([N+](=O)[O-])cc2)cc1 (stereo not shown),-21.3%
16,CCN1C(=O)c2cccc3c(S(=O)(=O)N(C(=O)c4ccncc4)c4ccc(OC)cc4)ccc1c23,-7.51%
17,COc1ccccc1N1CCN(C(=O)COc2cc(C)cc(C)c2)CC1,10.8%
18,COCCNC(=O)CN1CCC(NC(=O)Nc2ccccc2)CC1,-8.21%
19,Cc1cc(=O)oc2cc(OC(C)C(=O)NC3CCN(Cc4ccccc4)CC3)ccc12 (stereo not shown),-79.2%
20,Cc1cc(C)c(S(=O)(=O)Nc2cccc(C(=O)O)c2)cc1S(=O)(=O)Nc1cccc(C(=O)O)c1,18.2%
21,CCn1c(NCc2cccs2)nc2ccccc21,-12.2%
22,O=C(NC1CCOC1)c1ccc(OC2CCN(CCc3ccccc3)CC2)cc1 (stereo not shown),-39.8%
23,CCn1ccnc1CN1CCCC(C(=O)c2cc(Cl)ccc2OC)C1 (stereo not shown),-73.3%
